KDM4E inh – qHTS Assay for Inhibitors of Human Jumonji Domain Containing 2E (JMJD2E); Lysine-specific demethylase 4E (Homo sapiens), B2RXH2; JMJD2E catalytic domain, FDH-coupled NADH fluorescence (FDH is formaldehyde dehydrogenase); Potency, µM (doses to about 57.1 µM), inactives show top-dose activity change, negative = inhibition, most hits filed as inhibitors; 1.6% of 230,000 active; AID 2147, 2009; active = well fitted inhibition curve with a large enough effect, not every such curve was filed as active; inconclusive = small, poorly fitted or top-dose-only effect, or another doubt; inactive = no such curve, though single readings can be large or run the other way;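 note: potency is the fitted concentration of half-maximal effect; 0% = wells with enzyme and -100% = buffer wells without enzyme; nearly all actives have a fitted effect of over 50% in size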
Sfp inh – qHTS Assay for Inhibitors of Bacillus subtilis Sfp phosphopantetheinyl transferase (PPTase); 4'-phosphopantetheinyl transferase ffp (Bacillus subtilis), Q9F4F7; Biochemical Sfp PPTase activity, qHTS; Potency, µM, for the others: largest response in the series, negative = inhibition, actives largely listed as inhibitors; 3.5% of 310,000 active;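 note: the enzyme is Sfp with the accession as filed and its product quenches rhodamine fluorescence; potency is the fitted concentration of half-maximal effect; 0% = enzyme reaction without inhibitor and -100% = no enzyme wells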
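After 15 min at room temperature with compound, 15 nM Sfp received 5 uM rhodamine-CoA plus 12.5 uM BHQ-2-ybbR (50 mM Hepes pH 7.6, 10 mM MgCl2). Rate came from the fluorescence difference over 30 min, ex 525/em 598 nm.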
LMNA splice mod – qHTS Assay for Modulators of Lamin A Splicing; HeLa LMNA splicing GFP/RFP minigene ratio, 48 h; Potency, µM (doses to about 46.1 µM), without a hit: top-dose ratio change, negative = inhibition, actives largely listed as inhibitors; 0.01% of 200,000 active; AID 1487, 2009; active = well fitted inhibition curve with a large enough effect in the signal ratio, with a control signal flat, not every such curve was filed as active; inconclusive = small, poorly fitted or top-dose-only effect, or effect the other way, or a change in a side signal; the % refers to the signal ratio; note: potency is the fitted concentration of half-maximal effect; % is set by controls: 0 for no effect and ±100 for the full control effect
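Read-out is the ratio of GFP to DsRed2 object intensity, acquired by 488 nm laser-scanning cytometry on HeLa lamin A-EGFP minigene reporter cells. Compound incubation 48 hrs at 37 °C in Opti-MEM with 2% FBS; DMSO 0.5% final.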
miR-21 reporter – qHTS Assay for Modulators of miRNAs and/orActivators of miR-21 | HeLa miR-21 FLuc reporter, luciferase, 48 h | Potency, µM (doses to about 38.3 µM), without a hit: top-dose activity change, positive = activation, hits mostly activators | 340,000 tested, under 10 active | AID 2288, 2010;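 note: % of control where 0% means no effect; miR-21 action dims this reporter so a rising signal means less miR-21 action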
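Compounds were titrated across several concentrations (up to approximately 40 uM) and incubated 48 hours with HeLa miR-21-FLuc reporter cells (miR-21 target sequence downstream of FLuc, endogenous miR-21). Readout was firefly luciferase luminescence after lytic detection reagent.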
ALDH1A1 inh – qHTS Assay for Inhibitors of Aldehyde Dehydrogenase 1 (ALDH1A1). Aldehyde dehydrogenase 1A1 (Homo sapiens), P00352. Purified ALDH1A1, NADH fluorescence, propionaldehyde substrate. Potency, µM (top dose mostly 75.3 µM), for inactives: top-dose activity, negative = inhibition, usual class: inhibitors. 7.3% of 220,000 active; active = well fitted inhibition curve with a large enough effect, not every such curve was filed as active; inconclusive = small, poorly fitted or top-dose-only effect, or another doubt; inactive = no such curve, though single readings can be large or run the other way;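 note: potency is the fitted concentration of half-maximal effect; plate controls were no enzyme wells and a reference inhibitor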
Target sequence (P00352 whole entry, looked up): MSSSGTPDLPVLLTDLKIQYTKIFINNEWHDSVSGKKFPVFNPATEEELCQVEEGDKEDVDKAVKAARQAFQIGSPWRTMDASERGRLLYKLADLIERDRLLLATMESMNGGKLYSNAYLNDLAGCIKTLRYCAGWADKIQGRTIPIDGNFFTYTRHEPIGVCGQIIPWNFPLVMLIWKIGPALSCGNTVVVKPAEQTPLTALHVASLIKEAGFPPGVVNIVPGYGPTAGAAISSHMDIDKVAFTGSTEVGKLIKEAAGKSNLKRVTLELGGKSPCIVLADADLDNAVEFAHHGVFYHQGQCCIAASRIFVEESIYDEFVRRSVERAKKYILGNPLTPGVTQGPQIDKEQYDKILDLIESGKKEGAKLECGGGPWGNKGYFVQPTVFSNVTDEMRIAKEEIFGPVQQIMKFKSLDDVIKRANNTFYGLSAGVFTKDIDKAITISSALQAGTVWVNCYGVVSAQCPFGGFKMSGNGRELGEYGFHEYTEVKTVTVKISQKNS
G9a inh – qHTS Assay for Inhibitors of Histone Lysine Methyltransferase G9a. Histone-lysine N-methyltransferase EHMT2 (Homo sapiens), Q96KQ7. G9a H3K9 monomethylation, AlphaScreen, 2 h. Potency, µM (doses to about 102 µM), for the others: top-dose activity, negative = inhibition, most hits filed as inhibitors. 8.8% of 350,000 active. AID 504332, 2011; note: potency is the fitted concentration of half-maximal effect; % is set by controls: 0 for no effect and ±100 for the full control effect; nearly all actives have a fitted effect of over 75% in size
Target sequence (Q96KQ7 913-1193 limits assumed): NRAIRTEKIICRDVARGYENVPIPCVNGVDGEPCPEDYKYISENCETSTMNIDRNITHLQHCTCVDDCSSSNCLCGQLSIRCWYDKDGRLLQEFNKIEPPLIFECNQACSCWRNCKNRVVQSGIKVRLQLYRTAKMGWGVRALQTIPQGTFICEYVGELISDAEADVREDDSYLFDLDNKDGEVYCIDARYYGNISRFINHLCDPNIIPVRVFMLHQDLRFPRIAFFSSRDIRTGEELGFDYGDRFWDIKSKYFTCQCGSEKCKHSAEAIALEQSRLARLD
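Chemiluminescent proximity detection of H3K9 monomethylation, read after 10 min bead incubation in the dark. Reaction: 20 nM G9a, 500 nM biotin-H3K9 peptide, 20 uM SAM cofactor, 2 h, room temperature, following 15 min enzyme-compound preincubation.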
* hit, by the source's call; ? = inconclusive; nt = no result shown; ! = not active in a repeat; [ ] = dose if it differs, or a comment. A selection: hits, their analogues and other compounds. The true share with any hit is near 13%. Unless noted, calls come from the whole dose curve; as a rule, active = well fitted curve in the direction sought with a large enough effect; inconclusive = small, poorly fitted or top-dose-only effect, or another doubt; inactive = no such curve, though single readings can be large; an effect the other way counts as inactive or inconclusive.

SMILES	KDM4E inh	Sfp inh	LMNA splice mod	miR-21 reporter	ALDH1A1 inh	G9a inh
COc1ccc(-c2cnc(SCC(=O)Nc3cc(C)on3)n2Cc2ccco2)cc1	3%	8%	?	-7%	7%	?
CCN(CC)CCn1c(NCc2cc(OC)ccc2OC)nc2ccccc21	?	0%	?	-4%	0%	?
CCCCn1c(-c2ccc(S(=O)(=O)N3CCOCC3)cc2)csc1=Nc1ccccc1	nt	nt	nt	0%	nt	5.6µM*
O=c1[nH]c(O)c(/C=C2\C=Nc3ccccc32)[nH]1	5%	-12%	nt	-43%	-7%	5%[12.7 µM]
Cc1cc(CCC(=O)O)c(C)cc1CCC(=O)O	0%	13%	3%	1%	-4%	-10%[59 µM]
CC(=O)c1ccc(N/N=C(/C(N)=O)C2=NC(C)(C)Cc3ccccc32)cc1	-5%	-9%	?	?	-4%	11µM*
COc1ccc(CCNC(=O)C2CCC(CNS(=O)(=O)c3ccccc3)CC2)cc1OC (stereo not drawn)	-10%	5%	nt	0%	0.63µM*	-2%
CCc1cc(=O)oc2cc(OCC=C(C)C)ccc12	?	-16%	15%	-40%	?	63%[59 µM]
COC(=O)/C=C1/S/C(=N/NC(=O)c2ccccc2OC)NC1=O	nt	-5%	nt	-2%	nt	7.9µM*
O=C(NC(=S)Nn1cnc2c(cnn2-c2ccccc2)c1=O)c1ccc(Oc2ccccc2)cc1	10%	-2%	?	-1%	?	7%[59 µM]
Cc1noc(NS(=O)(=O)c2ccc(NC(=O)CC(C)C)cc2)c1C	nt	2%	nt	0%	nt	9%[59 µM]
COc1ccc(O[C@H]2C=C[C@@H](c3ccccc3)O[C@H]2COC(=O)CC/C(C)=N\OC[C@@H](O)COCc2ccco2)cc1	nt	9%	nt	nt	-15%[13.5 µM]	nt
CC(C)(N)C(=O)N[C@@H]1C(=O)N2[C@@H]1SC(C)(C)[C@H]2C(=O)O	nt	nt	nt	nt	-2%[13.5 µM]	nt
Cn1c(=O)c2sccc2n2c(CCC(=O)Nc3ccc(F)cc3)nnc12	nt	nt	nt	-1%	nt	-32%[59 µM]
Brc1cc2ccccc2[n+](Cc2ccccc2)c1	nt	nt	nt	nt	nt	-9%[2.33 µM]
CC1=C(C(=O)OC2CCCC2)C(c2ccc(C)o2)C2=C(CC(c3cccs3)CC2=O)N1 (stereo not drawn)	?	?	-23%	0%	14µM*	-39%[12.7 µM]
O=C(NCc1ccc(F)cc1F)Nc1cnccc1C(F)(F)F	nt	6%	nt	8%	nt	9%[12.7 µM]
CC(C)=CCC/C(C)=C/CO/N=C1/C[C@@H](O)[C@@H](O)[C@@H]2[C@H]3C(=O)N(c4ccc(F)cc4F)C(=O)[C@@H]3CC[C@H]12	nt	-2%	nt	nt	-11%[13.5 µM]	nt
C[C@H](NC(=O)[C@@H]1Cc2ccccc2CN1)C(=O)Nc1ccc2c(c1)OCCO2	nt	-3%	nt	-16%	nt	16%[0.0925 µM]
COc1ccc(OC)c(N/C(C)=C/C(=O)c2ccccc2)c1	4%	-6%	-1%	-85%	-14%	?
COc1ccc(CCN2C(=O)C3C4C=CC(C5CC45)C3C2=O)cc1OC (stereo not drawn)	-2%	11%	nt	5%	4µM*	4%
COC(=O)c1cnc(SCc2ccc(Cl)cc2)n1C	-8%	13%	nt	-44%	5%	54%
S=c1[nH]c(-c2ccccc2)cn1/N=C/c1cccnc1	?	45µM*	nt	-2%	nt	2.5µM*
Nc1nc(Nc2ccccc2)sc1C(=O)c1ccccc1	1%	-4%	nt	-20%	nt	45µM*
O=C(c1cc(O)c(O)c([N+](=O)[O-])c1)c1ccccc1F	11µM*	nt	?	nt	13µM*	?
SMILES	KDM4E inh	Sfp inh	LMNA splice mod	miR-21 reporter	ALDH1A1 inh	G9a inh
Cc1ccc(/C=C/C(=O)OCc2nc(N)nc(Nc3ccccc3C)n2)o1	-8%	79µM*	-15%[46 µM]	-7%	?	50µM*
CC(C)CN(C(=O)c1cc(Cl)nc2ccccc12)C1CCS(=O)(=O)C1 (stereo not drawn)	nt	nt	nt	nt	nt	-11%
C/C(CC1CC(COCC(C)C)OC1=O)=N\NC(N)=S (stereo not drawn)	-16%	50µM*	-3%	1%	?	8%
CC(=O)OCc1cnc(C)c2oc(=O)c(C(=O)Nc3ccc(C)cc3Cl)cc12	nt	nt	-4%[46 µM]	-1%	nt	2%[59 µM]
Cc1noc(C)c1-c1cc(NCc2cccs2)ncn1	nt	26%	?	nt	-5%	5%[0.501 µM]
NC(=NCCC[C@H](N)C(=O)O)NO	-4%	nt	-21%	nt	-7%	33%[12.7 µM]
COc1cccc(OCc2nnc(SCC(=O)NCc3ccco3)n2C)c1	-5%	8%	7%	-2%	8%	7%
Cc1ccc(O)c(C(=O)c2cc(C#N)c(=O)n(-c3c(C)n(C)n(-c4ccccc4)c3=O)c2)c1	-3%	18%	-4%	-10%	9%	nt
Cc1ccc([N+](=O)[O-])cc1NC(=O)c1ccccc1	-3%	4%	-10%[9.22 µM]	0%	3%	11%
COCCNC(=O)[C@H]1C[C@@H]1[C@H](NP(=O)(c1ccccc1)c1ccccc1)c1ccccc1	-2%	-13%	10%	-11%	5%	56µM*
O=C(NC1CC2CCCC(C1)N2S(=O)(=O)c1ccccc1)C1CCCCC1 (stereo not drawn)	2%	2%	2%	-2%	28µM*	nt
Cc1cc2nc(-c3ccc(SCC(=O)NC(C)C)nc3)[nH]c2cc1C	?	-18%	-4%[9.22 µM]	-30%	?	-39%
CC(C)CSc1ncc(-c2cccc(C(F)(F)F)c2)cn1	-6%	-11%	3%	0%	22µM*	7%[12.7 µM]
CCn1c(=O)n(CC)c2cc(N3CCCC3)c(NC(=O)c3cccc(C)c3)cc21	nt	-9%	nt	6%	nt	28µM*
CCOC(=O)c1c(NC(=O)C2=C(C)NC(=S)NC2c2ccc(C)cc2)sc(C)c1C (stereo not drawn)	9%	20µM*	?	-1%	?	6%[59 µM]
O=C(c1cnc2n(c1=O)CCS2)N(C1CCCCC1)C1CCCCC1	-2%	4%	-3%	-4%	8%	79µM*
O=C(NC(=S)NNC(=O)c1ccccc1O)c1cccc([N+](=O)[O-])c1	nt	14%	nt	0%	nt	52%[2.33 µM]
O=C(O)c1cccc(NC(=S)NC(=O)c2ccc(-c3ccc(Cl)cc3)o2)c1	?	?	nt	-12%	?	45µM*
CC(=O)Nc1cccc(C(=O)OCC(=O)Nc2c(C)nn(-c3ccccc3)c2C)c1	nt	nt	nt	nt	nt	40µM*
CCOC(=O)c1cc2c(=O)n3cccc(C)c3nc2n(Cc2ccco2)c1=NC(=O)c1cccnc1	?	25µM*	-2%	-16%	?	8%[12.7 µM]
CCC(=O)N1CCc2cc(Br)cc(S(=O)(=O)N3CCCC(C(=O)NC(C)(C)C)C3)c21 (stereo not drawn)	nt	11%	nt	-1%	nt	-4%[59 µM]
CC(C)(C)c1csc(NNC(=O)c2ccc(Cl)cc2)n1	?	45µM*	nt	-2%	nt	40µM*
